Laboratory results reported in PubChem BioAssay (NCATS).
Results filed as inconclusive are left out. Where a call stands in place of a potency, no number is given. Activity calls are given as the source filed them. Calls follow the shape of the dose curve; as a rule, active = well fitted inhibition curve with a large enough effect; inconclusive = small, poorly fitted or top-dose-only effect; inactive = flat fitted curve, though single readings scatter.

How the values were obtained:
Experiment in all cases: qHTS profiling for inhibitors of Plasmodium falciparum proliferation (AID 504749); also: nearly all actives have a fitted effect of over 60% in size
Details in all cases: P. falciparum in erythrocytes, SYBR Green DNA, 72 h; series mostly up to 28.7 µM
[1] = system: CP217
How it was run: (§1)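 Quantitative HTS: compounds pinned into medium, infected erythrocytes added (0.3% parasitemia, 2.5% hematocrit), 72 h culture at 37 C under 5% CO2. Saponin/Triton lysis with SYBR Green I, overnight RT, then fluorescence read.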

[2] = system: CP237
How it was run: as §1

[3] = system: CP238
How it was run: as §1

[4] = system: CP247
How it was run: as §1

[5] = system: CP250
How it was run: as §1

[6] = system: CP252
How it was run: as §1

[7] = system: CP256
How it was run: as §1

[8] = system: CP260
How it was run: as §1

[9] = system: CP262
How it was run: as §1

[10] = system: CP265
How it was run: as §1

[11] = system: CP266
How it was run: as §1

[12] = system: CP268
How it was run: as §1

[13] = system: CP269
How it was run: as §1

[14] = system: CP286
How it was run: as §1

[15] = system: CP291
How it was run: as §1

[16] = system: CP297
How it was run: as §1

[17] = system: CP305
How it was run: as §1

[18] = system: CP315
How it was run: as §1

[19] = system: CP325
How it was run: as §1

[20] = system: CP329
How it was run: as §1
Potency is read from the fitted curve at half-maximal effect.

Row | Compound | Potency [1] | Potency [2] | Potency [3] | Potency [4] | Potency [5] | Potency [6] | Potency [7] | Potency [8] | Potency [9] | Potency [10] | Potency [11] | Potency [12] | Potency [13] | Potency [14] | Potency [15] | Potency [16] | Potency [17] | Potency [18] | Potency [19] | Potency [20]
1 | NCC(CC(=O)O)c1ccc(Cl)cc1 (stereo not given) | inactive | inactive | inactive | inactive | inactive | inactive | inactive | inactive | inactive | inactive | inactive | inactive | inactive | inactive | inactive | inactive | inactive | inactive | inactive | inactive
2 | CCOP(=S)(OCC)Oc1cc(C)nc(C(C)C)n1 | inactive | inactive | inactive | inactive | inactive | inactive | inactive | inactive | inactive | inactive | inactive | inactive | inactive | inactive | inactive | inactive | inactive | inactive | inactive | inactive
3 | CC(=O)Nc1cc([As](=O)(O)O)ccc1O | inactive | inactive | inactive | inactive | inactive | inactive | inactive | inactive | inactive | inactive | inactive | inactive | inactive | inactive | inactive | inactive | inactive | inactive | inactive | inactive
4 | CC[N+]1(C)CCCC(OC(=O)C(O)(c2ccccc2)c2ccccc2)C1 (stereo not given) | inactive | inactive | inactive | inactive | inactive | inactive | inactive | inactive | inactive | inactive | inactive | inactive | inactive | inactive | inactive | inactive | inactive | inactive | inactive | inactive
5 | CC(C)(C)CC(C)(C)c1ccc(O)cc1 | inactive | inactive | inactive | 11.2 µM (active) | inactive | inactive | inactive | inactive | inactive | inactive | inactive | inactive | inactive | inactive | inactive | inactive | inactive | inactive | inactive | inactive
6 | NCCc1cc(O)c(O)cc1O | inactive | inactive | inactive | inactive | inactive | inactive | inactive | inactive | inactive | inactive | inactive | inactive | inactive | inactive | inactive | inactive | inactive | inactive | inactive | inactive
7 | O=C(NC(O)C(Cl)(Cl)Cl)NC(O)C(Cl)(Cl)Cl (stereo not given) | inactive | inactive | inactive | inactive | inactive | inactive | inactive | inactive | inactive | inactive | inactive | inactive | inactive | inactive | inactive | inactive | inactive | inactive | inactive | inactive
8 | Cn1c(CCCC(=O)O)nc2cc(N(CCCl)CCCl)ccc21 | inactive | inactive | inactive | inactive | inactive | inactive | inactive | inactive | inactive | inactive | inactive | inactive | inactive | inactive | inactive | inactive | inactive | inactive | inactive | inactive
9 | NCC1(CC(=O)O)CCCCC1 | inactive | inactive | inactive | inactive | inactive | inactive | inactive | inactive | inactive | inactive | inactive | inactive | inactive | inactive | inactive | inactive | inactive | inactive | inactive | inactive
10 | NP(N)(=O)NC(=O)c1ccc(F)cc1 | inactive | inactive | inactive | inactive | inactive | inactive | inactive | inactive | inactive | inactive | inactive | inactive | inactive | inactive | inactive | inactive | inactive | inactive | inactive | inactive
11 | CC1OC(C)OC(C)O1 (stereo not given) | inactive | inactive | inactive | inactive | inactive | inactive | inactive | inactive | inactive | inactive | inactive | inactive | inactive | inactive | inactive | inactive | inactive | inactive | inactive | inactive
12 | O=P1(NCCCl)OCCCN1CCCl (stereo not given) | inactive | inactive | inactive | inactive | inactive | inactive | inactive | inactive | inactive | inactive | inactive | inactive | inactive | inactive | inactive | inactive | inactive | inactive | inactive | inactive
13 | CCOC(=O)C1(c2ccccc2)CCN(CCC(C#N)(c2ccccc2)c2ccccc2)CC1 | 3.16 µM (active) | 3.98 µM (active) | 3.16 µM (active) | 4.47 µM (active) | 3.55 µM (active) | 3.55 µM (active) | 1.58 µM (active) | 3.55 µM (active) | 5.36 µM (active) | 2.51 µM (active) | 6.01 µM (active) | 3.79 µM (active) | 4.26 µM (active) | 2.82 µM (active) | 4.26 µM (active) | 5.36 µM (active) | 4.78 µM (active) | 4.78 µM (active) | 4.26 µM (active) | 3.79 µM (active)
